# Results filed as inconclusive are left out. The source made the active and inactive calls. How the source made its calls: active means hit-call score of the fitted dose curve at least 0.9, where 1 is the maximum; inconclusive means response in the unintended direction; inactive means score below 0.9.
# Target: rat Opioid Receptor, Non-selective Binding, Oprm1 (gene 25601) (UniProt P33535)
# Assay: NVS_GPCR_rOpiate_NonSelective: NovaScreen (NVS) G Protein-Coupled Receptor Assay for rat Opioid Receptor, Non-selective Binding (AID 2283318)
# Experimental: NVS_GPCR_rOpiate_NonSelective is a biochemical, single-readout assay that uses extracted gene-proteins from Rat forebrain membranes in a tissue-based cell-free assay. Measurements were taken 1.5 hours after chemical dosing in a 48-well plate.NVS_GPCR_rOpiate_NonSelective is one of one assay component(s) measured or calculated from the NVS_GPCR_rOpiate_NonSelective assay. It is designed to make measurements of radioligand binding, a form of binding reporter, as detected with scintillation counting signals by Filter-based radiodetection technology.Data from the assay component NVS_GPCR_rOpiate_NonSelective was analyzed into 1 assay endpoint. This assay endpoint, NVS_GPCR_rOpiate_NonSelective, was analyzed in the positive analysis fitting direction relative to DMSO as the negative control and baseline of activity. Using a type of binding reporter, loss-of-signal activity can be used to understand changes in the binding as they relate to the gene Oprm1. Furthermore, this assay endpoint can be referred to as a primary readout, because the performed assay has only produced 1 assay endpoint. To generalize the intended target to other relatable targets, this assay endpoint is annotated to the gpcr intended target family, where the subfamily is rhodopsin-like receptor.
# Binding assays used specific radioligands (tritiated, iodinated) with non-radioactive competitive displacement ligands in agonist or antagonist protocols (as indicated) and various reference compounds and inhibitors to titrate specific binding to receptors and transporters. Most enzyme assays (CYPs, kinases, phosphatases, proteases, HDACs) used recombinant protein and specific substrates (fluorescence mostly, some colorimetric and radioactive) and inhibitors, followed by a biochemical separation of substrate and product. All assays for the biochemical HTS were initially run in duplicate at a single concentration (10 uM for CYP450 assays and 25 uM for all others). […] Each assay was run with positive and negative controls, and concurrent controls on every plate. The follow-up (secondary) screen tested active chemical-pairs in concentration series, as well as a few additional assays not tested in the primary screen, some selected negative inactives, and several cases re-run in the concentration series for confirmatory purposes.
# Sequence of rat Opioid Receptor, Non-selective Binding, Oprm1 (gene 25601) (P33535 whole entry, looked up): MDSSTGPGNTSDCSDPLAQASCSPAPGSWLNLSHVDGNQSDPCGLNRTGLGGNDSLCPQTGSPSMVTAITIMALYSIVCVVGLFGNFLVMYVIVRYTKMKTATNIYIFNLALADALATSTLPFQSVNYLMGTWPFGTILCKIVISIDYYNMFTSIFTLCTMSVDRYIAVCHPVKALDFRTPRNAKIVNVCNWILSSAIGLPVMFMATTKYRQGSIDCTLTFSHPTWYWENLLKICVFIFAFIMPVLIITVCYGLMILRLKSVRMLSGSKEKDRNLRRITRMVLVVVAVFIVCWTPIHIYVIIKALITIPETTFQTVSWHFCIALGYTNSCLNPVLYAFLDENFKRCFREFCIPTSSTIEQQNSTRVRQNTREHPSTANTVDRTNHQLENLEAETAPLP
Structure (SMILES),AC50,outcome
CSc1ccc(Oc2ccc(S(N)(=O)=O)cc2CN(C)C)cc1C,1.36 µM (active),–
CN(C)C(=O)NC1(c2ccccc2)CCN(CC[C@@]2(c3ccc(F)c(F)c3)CN(C(=O)c3ccccc3)CCO2)CC1,2.1 µM (active),–
COc1ccc(OC(F)(F)F)cc1CN[C@H]1CCCN[C@H]1c1ccccc1,25 µM (active),–
CO[C@@H]1COCC[C@@H]1N[C@@H]1CC[C@@](C(=O)N2CCc3ncc(C(F)(F)F)cc3C2)(C(C)C)C1,25 µM (active),–
COC(=O)[C@H]1[C@H]2C[C@@H]3c4[nH]c5cc(OC)ccc5c4CCN3C[C@H]2C[C@@H](OC(=O)c2cc(OC)c(OC)c(OC)c2)[C@@H]1OC,8.39 µM (active),–
NC(=Nc1ccccc1)Nc1ccccc1,–,inactive
CC(=O)O[C@]1(C(C)=O)CC[C@H]2[C@@H]3C=C(Cl)C4=CC(=O)[C@@H]5C[C@@H]5[C@]4(C)[C@H]3CC[C@@]21C,0.353 µM (active),–
Cc1cc(SC2=C(O)C[C@@](CCc3ccc(N)cc3)(C(C)C)OC2=O)c(C(C)(C)C)cc1CO,–,inactive
CCc1nc(N)nc(N)c1-c1ccc(Cl)cc1,–,inactive
O=C1OC(c2ccc(O)cc2)(c2ccc(O)cc2)c2ccccc21,0.872 µM (active),–
CN(C)C(=O)NC1(c2ccccc2)CCN(CCC[C@]2(c3ccc(Cl)c(Cl)c3)CCCN(C(=O)c3ccccc3)C2)CC1,2.23 µM (active),–
O=C(N[C@@H](c1ccccc1)[C@@H]1CCCCN1)c1cccc(C(F)(F)F)c1Cl,12.8 µM (active),–

# Source: PubChem BioAssay (EPA / NIEHS)
